Experimental data from PubChem BioAssay AID1259313 (Sanford-Burnham Center for Chemical Genomics, 2017).
The whole screen tested about 340,000 compounds, of which about 8,500 (2.5%) were called active.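 How the source made its calls: active means melting temperature shift of at least 10% of the positive control shift, at one fixed dose; inactive means the rest.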 This excerpt belongs to a sample that is enriched for actives.

What follows are molecules tested on Glutamate receptor ionotropic, NMDA 3A (GRIN3A) ligand-binding domain (assay: binders of NR3A ligand-binding domain, primary screen, biophysical, differential scanning fluorimetry, uHTS (AID 1259313)). Conditions: NR3A LBD differential scanning fluorimetry, at 25 µM, hits give high values, 0% = protein alone, 100% = glycine-bound protein.
In the case of `Cc1cc2[nH]ncc2cc1NC(=S)NC(=O)c1ccccc1`, the Tm shift relative to glycine control is reported as -2.48% (inactive).
`Cc1cc([N+](=O)[O-])c(NC2CCCCC2)c([N+](=O)[O-])c1` was tested, and the Tm shift relative to glycine control was 1.28% (inactive).
`O=C(O)c1ccccc1-c1ccccc1C(=O)Nc1ccccc1Br` was tested, and the Tm shift relative to glycine control was -1.03% (inactive).
For `Cc1ccc(COc2ccc(C(=O)NN)cc2)cc1`, the Tm shift relative to glycine control was -4.77% (inactive).
For `O=C(Nc1ccc(Cl)cc1)Nc1nnc(/C=C/c2ccccc2)s1`, the Tm shift relative to glycine control was 10.2% (active).
`O=C(Cc1ccc(Cl)c(Cl)c1)Nc1ccc(SC(F)F)cc1` was tested, and the Tm shift relative to glycine control was 25.9% (active).
In the case of `O=C(NCc1ccccc1Cl)C1CCCN1S(=O)(=O)c1ccc(F)cc1` (centres undefined), the Tm shift relative to glycine control is reported as 2.13% (inactive).
For `Cc1nc2nc(SCC(=O)c3ccccc3)[nH]c2cc1Br`, the Tm shift relative to glycine control was -9.38% (inactive).
In the case of `COc1ccc(CNC(=O)c2cc(=O)c3c(C)cc(C)cc3o2)cc1`, the Tm shift relative to glycine control is reported as -0.39% (inactive).
`Cc1nc(COc2cc3oc(=O)cc(C)c3cc2Cl)cs1` was tested, and the Tm shift relative to glycine control was -0.26% (inactive).
With `CSCCC(NS(=O)(=O)c1ccc(C)cc1)C(=O)N(C)CC(=O)Nc1ccccc1Br` (centres undefined) the Tm shift relative to glycine control was 0.34% (inactive).
With `O=C(Nc1ccc(Cl)cc1)c1cccc(OC(=S)N2CCOCC2)c1` the Tm shift relative to glycine control was -0.47% (inactive).
With `COCCN1C2=C(COC(C)(C)C2)C(=S)NC1c1ccccc1` (centres undefined) the Tm shift relative to glycine control was -0.64% (inactive).
`Cc1ccc(S(=O)(=O)N2CCN(C(=O)c3cc(S(=O)(=O)N4CCOCC4)ccc3F)CC2)cc1` was tested, and the Tm shift relative to glycine control was -1.16% (inactive).
In the case of `Cc1ccc(OCC(=O)Nc2ccc(NC(=O)c3cccs3)cc2)c(C)c1`, the Tm shift relative to glycine control is reported as 0.85% (inactive).
In the case of `Cc1cccc(NC(=O)C(C)N2C(=O)C3C4CC(C(Br)C4Br)C3C2=O)c1` (centres undefined), the Tm shift relative to glycine control is reported as 13.7% (active).
`CCOc1cc2[nH]c(=S)n(Cc3ccc(C(=O)N4CCN(C)CC4)cc3)c(=O)c2cc1OCC` was tested, and the Tm shift relative to glycine control was -2.77% (inactive).
`COc1ccccc1N1CCN(/N=C/c2ccc(O)cc2O)CC1` was tested, and the Tm shift relative to glycine control was 1.98% (inactive).
With `CCC(C)(C)NC(=O)CN(C(=O)CCC(=O)Nc1nccs1)c1ccc2c(c1)OCO2` the Tm shift relative to glycine control was -1.69% (inactive).
In the case of `COc1ccc2[nH]cc(/C=C(/C#N)S(=O)(=O)c3ccccc3)c2c1`, the Tm shift relative to glycine control is reported as 13.2% (active).
For `Cc1cccc(Cn2c(N3CCN(c4ccccc4)CC3)nc3c2c(=O)n(C)c(=O)n3C)c1`, the Tm shift relative to glycine control was -1.11% (inactive).
`Cc1cc(NC(=O)C(C)SCC(=O)Nc2cccc(S(=O)(=O)N3CCCCCC3)c2)no1` (centres undefined) was tested, and the Tm shift relative to glycine control was -1.57% (inactive).
`Cc1cccc(OCc2ccc(C(=O)Nc3ccc(F)cc3)cc2)c1` was tested, and the Tm shift relative to glycine control was 13.3% (active).
With `O=C(NN=Cc1ccccc1)c1ccccc1` the Tm shift relative to glycine control was 3.44% (inactive).
`Cc1cccc(C(=O)Nc2nnc(Cc3c[nH]c4ccccc34)s2)c1` was tested, and the Tm shift relative to glycine control was -7.42% (inactive).
`CN(C)CCNc1ccc(-c2n[nH]c(=O)c3ccccc23)cc1[N+](=O)[O-]` was tested, and the Tm shift relative to glycine control was -4.51% (inactive).
`Cc1cc(NC(=O)c2ccc(F)cc2)ccc1NC(=O)c1ccco1` was tested, and the Tm shift relative to glycine control was -2.39% (inactive).
`CCC12CN3CC(CC)(CN(C1)C31C(=O)N(C)c3ccc(C)cc31)C2=O` (centres undefined) was tested, and the Tm shift relative to glycine control was 0% (inactive).
For `C/C(Cc1ccccc1)=N\NC(=O)CNC(=O)c1cccc(Br)c1`, the Tm shift relative to glycine control was -3.32% (inactive).
With `Cc1ccc(NC(=O)CSCC(=O)N2CCOCC2)cc1` the Tm shift relative to glycine control was 1.21% (inactive).
For `COC(=O)C1C(=O)NCC1c1ccc(OC)cc1` (centres undefined), the Tm shift relative to glycine control was -0.83% (inactive).
In the case of `Cc1ccc(C)c(S(=O)(=O)N2CCN(CC(=O)Nc3ccc([N+](=O)[O-])cc3)CC2)c1`, the Tm shift relative to glycine control is reported as -7.08% (inactive).
For `NC(=O)CSc1c[nH]c2ccccc12`, the Tm shift relative to glycine control was 0.83% (inactive).
In the case of `OCCCC1CCCCN1Cc1nc(Cc2ccccc2Cl)no1` (centres undefined), the Tm shift relative to glycine control is reported as 0.08% (inactive).
With `Cc1ccc(-c2cc(C(=O)N/N=C/C=C/c3ccccc3)n[nH]2)o1` the Tm shift relative to glycine control was 19.9% (active).
For `Cc1cccc(N2C(=O)c3ccc(C(=O)Nc4cccc(C(=O)O)c4)cc3C2=O)c1`, the Tm shift relative to glycine control was 11.6% (active).
With `Clc1cccc(N=C2NN=C(c3ccc4c(c3)OCCO4)CS2)c1` the Tm shift relative to glycine control was 12.7% (active).
For `Cc1nn(Cc2ccc(Cl)cc2)c(Cl)c1/C=N/NC(=O)CNc1ccccc1F`, the Tm shift relative to glycine control was 16.1% (active).
For `O=C(Nc1nnc(SCc2c(Cl)cccc2Cl)s1)C1CCCO1` (centres undefined), the Tm shift relative to glycine control was 1.89% (inactive).
In the case of `O=C(Cc1ccccc1)Nc1ccc(C(=O)Nc2ccccc2C(=O)O)cc1`, the Tm shift relative to glycine control is reported as 0.78% (inactive).
`O=C(/C=C(O)/C=C/c1ccc(O)cc1)/C=C/c1ccc(O)cc1` was tested, and the Tm shift relative to glycine control was 19% (active).
With `O=C(Nc1ccncc1)c1cc2ccccc2o1` the Tm shift relative to glycine control was -15% (inactive).
For `O=C(CSc1ccc(-c2ccc(-n3cccn3)cc2)nn1)Nc1ccc([N+](=O)[O-])cc1`, the Tm shift relative to glycine control was 21.1% (active).
For `CCN(CC(=O)Nc1cc(Cl)ccc1C)C(=O)CSCc1ccccc1`, the Tm shift relative to glycine control was 3.04% (inactive).
For `O=C(CCNC(=O)Cn1ccc2ccccc2c1=O)NCCC1=CCCCC1`, the Tm shift relative to glycine control was -1.72% (inactive).
With `Cc1ccc(NN=C2C(=O)OC(C)(C)OC2=O)c(C)c1` the Tm shift relative to glycine control was -1.21% (inactive).
With `CCOC(=O)N1CCN(C(=O)CSc2nnc(-c3c[nH]c4ccccc34)n2CCOC)CC1` the Tm shift relative to glycine control was 0.55% (inactive).
With `COC(=O)c1ccc(NC(=O)c2cc(Cl)ccc2OC)cc1` the Tm shift relative to glycine control was -3.8% (inactive).
`CCCOc1ccc(NC(=O)CC2C(=O)N(C)C(=S)N2Cc2ccc3c(c2)OCO3)cc1` (centres undefined) was tested, and the Tm shift relative to glycine control was 23.2% (active).
With `CCC1SC2=NCCN2C1(O)c1ccc(Cl)cc1` (centres undefined) the Tm shift relative to glycine control was -1.83% (inactive).
In the case of `O=C(CCl)Nc1ccc(Sc2ccc(NC(=O)CCl)cc2)cc1`, the Tm shift relative to glycine control is reported as -12.3% (inactive).
In the case of `O=C(Nc1sc2c(c1C(=O)O)CCC2)c1ccccc1F`, the Tm shift relative to glycine control is reported as 1.58% (inactive).
In the case of `COc1cc(/C=C/C(=O)OCC(=O)NCCCc2ccccc2)ccc1O`, the Tm shift relative to glycine control is reported as -3.57% (inactive).
In the case of `Cc1ccc(S(=O)(=O)NC2(C(F)(F)F)NC(=O)N(CCc3ccccc3)C2=O)cc1` (centres undefined), the Tm shift relative to glycine control is reported as -0.75% (inactive).
`CC1=C(C(=O)OC(C)(C)C)C(c2ccc(Br)cc2)NC(=O)N1CCCC(=O)O` (centres undefined) was tested, and the Tm shift relative to glycine control was 0.08% (inactive).
For `Cc1ccc2nc(/C(C#N)=C\c3ccc(OC(=O)c4cccs4)cc3)[nH]c2c1`, the Tm shift relative to glycine control was -1.46% (inactive).
With `CC(=O)n1c(C=Nc2ccccc2)c(O)c2ccccc21` the Tm shift relative to glycine control was 0.18% (inactive).
In the case of `Cc1ccc(CSc2nc3[nH]ncc3c(=O)[nH]2)cc1`, the Tm shift relative to glycine control is reported as -1.69% (inactive).
For `CCc1nc(Nc2ccc(NC(C)=O)cc2)c2oc3ccccc3c2n1`, the Tm shift relative to glycine control was 10% (active).
For `CC(C)Cn1c(N)c(C(=O)NCc2cccs2)c2nc3ccccc3nc21`, the Tm shift relative to glycine control was 19.1% (active).
In the case of `Cc1ccc2nc(C)c3c(c2c1)N(c1ccccc1)CC3`, the Tm shift relative to glycine control is reported as -1.71% (inactive).
With `Cc1ccc(-c2csc(NCCc3nc4cc(Cl)c(Cl)cc4n3CCOCCO)n2)cc1` the Tm shift relative to glycine control was -1.81% (inactive).
In the case of `Cc1ccc(-c2nn(-c3ccccc3)cc2/C=C/C(=O)Nc2cccc(S(N)(=O)=O)c2)cc1`, the Tm shift relative to glycine control is reported as 28.9% (active).
With `CC(C)N1CCC(=NNc2ccc([N+](=O)[O-])cc2S(=O)(=O)N2CCOCC2)CC1` the Tm shift relative to glycine control was 0.15% (inactive).
With `CN(CCc1ccccn1)C1CCCN(S(=O)(=O)c2ccccc2Cl)C1` (centres undefined) the Tm shift relative to glycine control was -1.11% (inactive).
`NS(=O)(=O)c1ccc(CCNC(=O)CCCn2c(SCC(=O)N3CCCC3)nc3ccsc3c2=O)cc1` was tested, and the Tm shift relative to glycine control was -0.96% (inactive).
With `O=C(CSc1c2c(nc3ccc(Cl)cc13)CCCC2)NCc1ccco1` the Tm shift relative to glycine control was 0.25% (inactive).
For `Cc1ccc(NC(=O)CN(C)Cc2ccc(F)cc2)c([N+](=O)[O-])c1`, the Tm shift relative to glycine control was 12.7% (active).
With `O=C(CSCc1ccc([N+](=O)[O-])cc1)NCCSCc1ccccc1` the Tm shift relative to glycine control was 1.53% (inactive).
